Holding throughout (assay type): functional
Experiment [1] relates to Plasmodium falciparum. Kind of experiment: GSK_TCMDC: Inhibition of Plasmodium falciparum 3D7 in whole red blood cells, using parasite LDH activity as an index of growth. Test compounds present at 2uM.
Experiment [2] has as its system Plasmodium falciparum. Kind of experiment: GSK_TCMDC: Inhibition of Plasmodium falciparum Dd2 in whole red blood cells, using parasite LDH activity as an index of growth. Test compounds present at 2uM.
The subject of a further experiment is HepG2. In words: GSK_TCMDC: Percent inhibition of human HepG2 cell line. Test compounds present at 10uM.

“And” between values parts separate entries of the source, which are not always exact repeats. Identical values can stand only once.

In the case of `CCCc1c(C(=O)NC2CCC(CN3CCC(c4c[nH]c5ccccc45)CC3)CC2)cnn1-c1ccc(Cl)cc1` (stereo not drawn), the figures for the Inhibition in the experiment with Plasmodium falciparum [1], with Plasmodium falciparum [2] and in the experiment on HepG2 were 90%, 37% and 53%, respectively.
On the same counts, the results for `CCN1CC=C(c2c[nH]c3ccccc23)CC1` are 84%, 58% and 27%.
The corresponding values for `CC(=O)Nc1ccc(CN2CCC(N(C)c3cc(NC(=O)c4ccc(F)cc4)ccn3)CC2)cc1.O=C(O)C(F)(F)F` are 95%, 5% and 0%.
On the same counts, the results for `O=C(NCCC1CCN(CCc2c[nH]c3ccccc23)CC1)Nc1ccc(Cl)c(Cl)c1` are 100%, 5% and 18%.
For the compound `CN(c1cc(NC(=O)c2ccc(F)cc2)ccn1)C1CCN(Cc2cccc(C#N)c2)CC1.O=C(O)C(F)(F)F`, the Inhibition (usually how much of the control response was suppressed) in the experiment on Plasmodium falciparum [1] stood at 97%; with Plasmodium falciparum [2], 83%; with HepG2, 73%.
On the same counts, the results for `CN1CC=C(c2csc3ccc(NC(=O)Nc4ccc(-c5ccncc5)c(Cl)c4)cc23)CC1` are 100%, 100% and 10%.
The corresponding values for `CC(C)CNCc1cccc(-c2ccccc2CN(C(=O)Nc2ccccc2)C2CCN(Cc3ccccc3)CC2)c1.O=C(O)C(F)(F)F` are 100%, 68% and 36%.
The corresponding values for `Cn1nc(C(F)(F)F)cc1-c1ccc(C(=O)NC2CCC(CN3CCC(c4c[nH]c5ccccc45)CC3)CC2)s1` (stereo not drawn) are 100%, 97% and 45%.
`CC(Cc1ccc(OCCCCOc2ccccc2)cc1)NCCCN1CCOCC1` (stereo not drawn): the Inhibition was determined as 98% with Plasmodium falciparum [1], 78% in the experiment with Plasmodium falciparum [2] and 98% with HepG2.
Consider `O=C(/C=C/c1ccc(Cl)c(Cl)c1)N1CCC(CN2CCC(c3cn(CC(=O)N4CCCCC4)c4ccccc34)CC2)CC1.O=C(O)C(F)(F)F`, for which the values for the Inhibition with Plasmodium falciparum [1], in the experiment on Plasmodium falciparum [2] and with HepG2 were 100%, 65% and 52%, respectively.
Take `CCCCC1(NC(=O)[C@H](CC(C)C)Nc2ccc(C#N)c3ccccc23)CCCCC1.O=C(O)C(F)(F)F`: the Inhibition in the experiment with Plasmodium falciparum [1] was found to be 96%; in the experiment on Plasmodium falciparum [2], 47%; with HepG2 it was 37%.
Consider `O=C(/C=C/c1cccc2ccccc12)NC1CCC(CN2CCC(c3c[nH]c4ccccc34)CC2)CC1` (stereo not drawn), for which the Inhibition is 100% in the experiment with Plasmodium falciparum [1]; 72% and 66% in the experiment with Plasmodium falciparum [2]; 45% and 53% in the experiment with HepG2.
Consider `Br.COC(=O)c1ccc(CC(C)NCC(O)c2cccc(SC(F)(F)F)c2)cc1` (stereo not drawn), for which the Inhibition is 96% with Plasmodium falciparum [1], 72% in the experiment with Plasmodium falciparum [2] and 7% in the experiment on HepG2.
With `Cc1ccc(/C=C/C(=O)NC2CCC(CN3CCC(c4c[nH]c5ccccc45)CC3)CC2)cc1` (stereo not drawn), the Inhibition was 100% with Plasmodium falciparum [1]; 66% and 69% in the experiment on Plasmodium falciparum [2]; 32% and 41% in the experiment with HepG2.
Take `N#Cc1c(Cl)cccc1Oc1ccc(S(=O)(=O)NC2CCC(CN3CCC(c4c[nH]c5ccccc45)CC3)CC2)cc1` (stereo not drawn): the Inhibition in the experiment with Plasmodium falciparum [1] was 85% and 100%; in the experiment with Plasmodium falciparum [2] it was 36% and 16%; in the experiment with HepG2 it was 31% and 29%.
Consider `Cc1nc(-c2ccc(-c3ccc(C(=O)Nc4ccc5c(c4)C4(CCNCC4)CO5)cc3)c(C)c2)no1.Cl`, for which the Inhibition with Plasmodium falciparum [1] is recorded as 90%; in the experiment on Plasmodium falciparum [2], 15%; in the experiment on HepG2, 37%.
Turning to `CCOc1ccc2nccc([C@@H](O)[C@@H]3C[C@@H]4CCN3C[C@@H]4CC)c2c1.Cl` [ETHYLHYDROCUPREINE HYDROCHLORIDE], the Inhibition with Plasmodium falciparum [1] is 98%; in the experiment on Plasmodium falciparum [2], 99%; with HepG2, 24%.
The corresponding values for `CC[C@H]1CN2CC[C@H]1C[C@H]2[C@H](O)c1cc(-c2ccc(Cl)c(Cl)c2)nc2ccc(OC)cc12.Cl` are 98%, 99% and 17%.
The corresponding values for `CNCCN(C)C(=O)Oc1c(Cl)c(C)nc(C)c1-c1ccc(Oc2ccc(OC(F)(F)F)cc2)cc1.Cl` are 97%, 96% and 0%.
On the same counts, the results for `CC(=O)N(Cc1cccc(-c2ccc(CNCCc3ccccc3)cc2)c1)C1CCN(Cc2ccccc2)CC1.O=C(O)C(F)(F)F` are 99%, 50% and 32%.
With `CCC1(C)CC(CCNCc2ccccc2O)(c2ccc(F)cc2)CCO1` (stereo not drawn), the Inhibition in the experiment with Plasmodium falciparum [1] worked out at 98%; in the experiment with Plasmodium falciparum [2], 32%; in the experiment on HepG2, 20%.
The corresponding values for `COc1ccc(CC(C)NCC(O)c2cccc(Cl)c2)cc1C` (stereo not drawn) are 89%, 78% and 11%.
On the same counts, the results for `O=[N+]([O-])c1ccc(Oc2c(Cl)cc(S(=O)(=O)NC3CCC(CN4CCC(c5c[nH]c6ccccc56)CC4)CC3)cc2Cl)c(Cl)c1` (stereo not drawn) are 100%, 64% and 30%.
The corresponding values for `Oc1ccc(Cl)cc1CN1CCC(CCOC(c2ccccc2)c2ccccc2)CC1` are 98%, 99% and 14%.
On to `CCCCCC(C)C(C)c1cc(O)c2c(c1)OC(C)(C)c1cnccc1-2.Cl` (stereo not drawn), for which the Inhibition was determined as 94% with Plasmodium falciparum [1], 74% in the experiment on Plasmodium falciparum [2] and 7% in the experiment with HepG2.
As to `Oc1ccc(Cl)cc1CN1CCC(CCOC(c2ccccc2)c2ccc(Cl)cc2)CC1` (stereo not drawn), the Inhibition with Plasmodium falciparum [1] is 98%; with Plasmodium falciparum [2] it was 100%; with HepG2, 32%.

The values are drawn from ChEMBL document CHEMBL1157539, “Thousands of chemical starting points for antimalarial lead identification” (Nature, 2010).
